Measurements taken from PubChem BioAssay (NCATS).
Results filed as inconclusive are left out. The source made the active and inactive calls. The call rests on the fitted dose curve; in most records, active means well fitted curve in the direction sought with a large enough effect; inconclusive means small, poorly fitted or top-dose-only effect, or another doubt; inactive means no such curve, though single readings can be large; an effect the other way counts as inactive or inconclusive.

Key:
[1] = HPAF-II 18hr Apoptosis Induction qHTS against the NCATS CANVASS Library (AID 1347360)
Procedure, shortened: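 HPAF-II cells at 500/well were exposed for 18 h at 37 C to an 11-point compound series. Caspase-3/7 activity was read by Caspase-Glo luminescence after 15 min at RT.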

[2] = HEK293 12hr Apoptosis Induction qHTS against the NCATS CANVASS Library (AID 1347361)
Procedure, shortened: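 HEK293 cells (500/well) were exposed to an 11-point qHTS concentration series for 12 hours at 37 degrees C. Caspase-3/7 activity was then read by DEVD-substrate luciferase luminescence after 15 min at room temperature.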

[3] = biological target: Luciferin 4-monooxygenase (Photinus pyralis) (UniProt P08659); assay: Firefly luciferase counterscreen qHTS: Assay Interference Panel against the NCATS CANVASS Library (AID 1347363); further: series mostly up to about 57 µM
Procedure, shortened: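 Purified P. pyralis luciferase (0.04 ug/mL, 4x reagent) added to Tris-acetate buffer with 0.013 mM D-luciferin, 0.013 mM ATP and 13.3 mM Mg-acetate; compounds preincubated 15 min, then luminescence read after 5 min, RT.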

[4] = SDT Cancer Cell Toxicity qHTS against the NCATS CANVASS Library (AID 1347365);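 further: SDT canine glioma cells 500 per well in 1536 well plates; series mostly up to about 46 µM; nearly all actives have a fitted effect of over 60% in size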
Procedure, shortened: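 SDT dog glioma cells (500/well) exposed to an 11-point compound series for 72 hr at 37C, 5% CO2. Cytotoxicity read as ATP content by CellTiterGlo luminescence; bortezomib titration as control.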

[5] = KB-3-1 Cancer Cell Toxicity qHTS against the NCATS CANVASS Library (AID 1347366); further: series mostly up to about 46 µM; nearly all actives have a fitted effect of over 75% in size
Procedure, shortened: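 KB-3-1 cells (500/well) in DMEM with 10% FBS were exposed to compounds for 72 h at 37C. Viability was read by CellTiter-Glo luminescence.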

[6] = qHTS for ATAD5 Agonist screened against the NCATS CANVASS Library (AID 1347367);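 further: luciferase reporter driven by ATAD5 which rises upon DNA damage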
Procedure, shortened: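 Luciferase reporter under ATAD5 control, stably integrated in HEK293T cells (2000/well). Compounds (11 points) incubated 16 h at 37C; viability read first by CellTiter-Fluor, then luminescence reporting ATAD5 activation. MMS positive control.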

[7] = G06 Cancer Cell Toxicity qHTS against the NCATS CANVASS Library (AID 1347368); further: series mostly up to about 46 µM; nearly all actives have a fitted effect of over 60% in size
Procedure, shortened: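 G06 dog glioma cells, 500 per well, exposed 72 hr at 37C, 5% CO2 to compounds in an 11-point series. Cytotoxicity read as ATP content by CellTiterGlo luminescence.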

[8] = MCF7 Cancer Cell Toxicity qHTS against the NCATS CANVASS Library (AID 1347369)
Procedure, shortened: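 MCF7 cells (500/well) were exposed 72 h at 37 °C to compounds in an 11-point series. Viability was read as ATP content by CellTiterGlo luminescence.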

[9] = qHTS for ATAD5 Antagonist screened against the NCATS CANVASS Library (AID 1347370);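 further: HEK293T cells carrying an ATAD5 luciferase reporter co-treated with 10 µM 5-fluorouridine; series mostly up to about 46 µM; nearly all actives have a fitted effect of over 65% in size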
Procedure, shortened: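 HEK293T cells with stably integrated ATAD5-luciferase reporter, 2000/well, 5 h attachment; compounds plus 10 µM 5-fluorouridine, 16 h at 37 °C. Luciferase luminescence read, with CellTiter-Fluor viability read first.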

[10] = J3T Cancer Cell Toxicity qHTS against the NCATS CANVASS Library (AID 1347371);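 further: J3T is a canine glioma cancer cell line seeded at 500 cells per well; series mostly up to about 46 µM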
Procedure, shortened: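 J3T dog glioma cells, 500 per well, treated 72 h at 37C with compounds (11-point qHTS); viability from ATP content by CellTiterGlo luminescence; bortezomib titration as control.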

[11] = biological target: Nuclear receptor subfamily 1 group I member 3 (Homo sapiens) (UniProt Q14994); assay: qHTS for Constitutive Androstane Receptor (CAR) Antagonist screened against the NCATS CANVASS Library (AID 1347372);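 further: cells stimulated with 50 nM CITCO agonist so inhibition reflects antagonism; series mostly up to about 46 µM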
Procedure, shortened: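 HepG2 cells stably carrying hCAR and CYP2B6-2.2kb luciferase reporter, 2500 cells/well, compound with 50 nM CITCO agonist for 24hr at 37C. ONE-Glo luminescence measured CAR activity; CellTiter-Fluor read viability.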

[12] = biological target: Nuclear receptor subfamily 1 group I member 3 (Homo sapiens) (UniProt Q14994); assay: qHTS for Constitutive Androstane Receptor (CAR) Agonist screened against the NCATS CANVASS Library (AID 1347373);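 further: every well also contained 1.5 µM PK11195 alongside the test compound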
Procedure, shortened: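 HepG2 cells stably carrying hCAR and a CYP2B6-2.2kb luciferase reporter, treated 24hr at 37C with compounds plus 1.5uM PK11195; activation by ONE-Glo luminescence, viability by CellTiter-Fluor.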

[13] = qHTS for Hypoxia signaling pathway (HIF-1) antagonists against the NCATS CANVASS Library (AID 1347374);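 further: HRE-bla ME-180 cells stimulated with cobalt chloride to stabilize HIF-1alpha; series mostly up to about 38 µM; nearly all actives have a fitted effect of over 60% in size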
Procedure, shortened: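 HRE-bla ME-180 cells in medium with 0.5% dialyzed FBS received compounds (11-point series) plus CoCl2 (60 uM addition stock) for 17 hrs at 37C. Beta-lactamase activity read with CCF4 (405 nm ex, 460/530 nm em); CellTiter-Glo viability measured in same wells.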

[14] = qHTS for Hypoxia signaling pathway (HIF-1) agonists against the NCATS CANVASS Library (AID 1347375)
Procedure, shortened: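 HRE-bla ME-180 cells (0.5% dialyzed FBS) were pre-incubated 5 hrs at 37C, then exposed to compounds in an 11-point series for 17 hrs. Read-out was CCF4-AM beta-lactamase FRET (460/530 nm emissions), with CellTiter-Glo viability in the same wells.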

[15] = qHTS for H2AX Agonists against the NCATS CANVASS Library (AID 1347378)
Procedure, shortened: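 CHO-K1 cells (1000/well, overnight at 37C) exposed to compounds at several concentrations for 3 hr at 37C, 0.76% DMSO final. Lysates read by TR-FRET (phospho-H2AX S139 Eu-cryptate antibody / H2AX-d2 antibody) after 24 hr at room temperature; 665/615 nm ratio.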

[16] = qHTS for Inflammasome Signaling Inhibitors: IL-1-beta AlphaLISA screen against the NCATS CANVASS Library (AID 1347379);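 further: human THP-1 cells primed with LPS then triggered with ATP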
Procedure, shortened: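 THP-1 cells pretreated 1 hr with compound (up to 57.5 uM final), then stimulated with LPS (250 ng/mL final) and ATP (1.25 mM final). Secreted IL-1B measured by AlphaLISA after 16 hr; glyburide as positive control.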

[17] = Cytotoxicity qHTS for assessment of Hepg2 cells membrane integrity screened against the NCATS CANVASS Library (AID 1347387)
Procedure, shortened: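 HepG2 cells (2000/well) attached overnight, then exposed 5 hr at 37C to compounds in an 11-point series (0.59 nM - 46 uM final). LDH release from damaged membranes read fluorometrically (CytoTox-ONE; 560/590 nm) after 10 min at room temperature.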

[18] = qHTS for Activators of p53 Stress Response Pathway screened against the NCATS CANVASS Library (AID 1347388)
Procedure, shortened: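 p53RE-bla HCT-116 cells (4000/well) were pre-incubated for 5 h, then treated with compound (11 points) for 16 h at 37C. After 2 h with CCF4, the 460/530 nm ratio gave reporter activation; CellTiter-Glo measured viability.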

[19] = qHTS assay for small molecule disruptors of mitochondrial membrane potential screened against the NCATS CANVASS Library (AID 1347389); further: series mostly up to about 46 µM; nearly all actives have a fitted effect of over 60% in size
Procedure, shortened: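 HepG2 cells (2,000/well) plated overnight, then exposed to compounds in 11-point qHTS series for 1 h at 37C before 30 min Mito-MPS dye; depolarization read as fall in red aggregate (590 nm) to green monomer (535 nm) fluorescence.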

[20] = qHTS for activators of Nrf2/ARE signaling pathway screened against the NCATS CANVASS Library (AID 1347391); further: nearly all actives have a fitted effect of over 60% in size
Procedure, shortened: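 ARE-bla HepG2 beta-lactamase reporter cells exposed to compounds for 16 h at 37C; CCF4 substrate 2 h, fluorescence at ex 405 nm, em 460/530 nm. Viability by CellTiter-Glo luminescence.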

[21] = qHTS for activators of dead-cell proteases activity screened against the NCATS CANVASS Library (AID 1347392);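 further: luminescence from protease leaking out of membrane-damaged cells cleaving impermeant substrate; rising signal means more cytotoxicity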
Procedure, shortened: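 HepG2 cells, 2000/well, attached 18 h at 37C, then exposed to compounds (11-point qHTS) for 5 h. Dead-cell protease release read as luminescence from cell-impermeant AAF-aminoluciferin substrate after 15 min at room temperature.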

[22] = Vero-766 cells viability qHTS against the NCATS CANVASS Library: Counterscreen for Zika virus inhibition assay (AID 1347394)
Procedure, shortened: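 Vero 766 cells (1000/well), without Zika virus, were exposed to compounds for 72 h at 37C. Viability was measured by CellTiter Glo luminescence. Media-only wells served as 100% inhibition.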

[23] = qHTS for inhibitors of Wild type Zika virus screened against the NCATS CANVASS Library (AID 1347396);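 further: ATP luminescence of surviving cells so rescue from viral cell killing; series mostly up to about 46 µM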
Procedure, shortened: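 Vero 766 (African green monkey) cells, 1000 per well, attached overnight, then compounds were added in an 11-point series before wild-type Zika virus infection. After 72 h at 37C, cell viability was read as CellTiter Glo luminescence.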

Measured: Potency

Chain of Nuclear receptor subfamily 1 group I member 3 (Homo sapiens) (Q14994 whole entry, looked up): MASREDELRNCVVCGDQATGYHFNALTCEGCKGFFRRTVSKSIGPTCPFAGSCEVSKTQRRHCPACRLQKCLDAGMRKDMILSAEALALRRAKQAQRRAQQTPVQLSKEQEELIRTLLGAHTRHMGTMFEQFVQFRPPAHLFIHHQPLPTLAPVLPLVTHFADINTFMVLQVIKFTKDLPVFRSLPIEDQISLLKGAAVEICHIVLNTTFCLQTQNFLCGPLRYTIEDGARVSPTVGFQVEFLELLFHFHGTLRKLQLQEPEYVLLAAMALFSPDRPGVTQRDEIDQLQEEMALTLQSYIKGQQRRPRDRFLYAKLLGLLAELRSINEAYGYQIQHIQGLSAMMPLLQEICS
Chain of Luciferin 4-monooxygenase (Photinus pyralis) (P08659 whole entry, looked up): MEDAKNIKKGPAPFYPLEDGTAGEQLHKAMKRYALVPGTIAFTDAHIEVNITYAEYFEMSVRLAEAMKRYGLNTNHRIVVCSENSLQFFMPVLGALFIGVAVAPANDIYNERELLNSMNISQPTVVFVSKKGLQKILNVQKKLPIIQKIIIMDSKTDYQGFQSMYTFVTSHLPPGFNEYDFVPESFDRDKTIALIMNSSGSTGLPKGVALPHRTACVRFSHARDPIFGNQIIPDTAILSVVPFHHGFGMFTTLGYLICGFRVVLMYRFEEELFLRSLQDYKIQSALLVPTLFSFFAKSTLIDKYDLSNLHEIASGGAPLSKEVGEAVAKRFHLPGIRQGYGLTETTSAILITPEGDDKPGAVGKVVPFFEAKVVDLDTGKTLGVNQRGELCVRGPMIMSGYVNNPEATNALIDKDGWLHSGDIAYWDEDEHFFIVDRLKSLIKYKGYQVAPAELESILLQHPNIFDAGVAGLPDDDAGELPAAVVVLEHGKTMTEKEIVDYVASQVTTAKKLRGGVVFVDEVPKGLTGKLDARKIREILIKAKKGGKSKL

O=C(OC1Cc2c(O)cc(O)cc2OC1c1cc(O)c(O)c(O)c1)c1cc(O)c(O)c(O)c1 (stereo not drawn)
inactive: all assays above
